mHTT-CaM PPI inh: mutant huntingtin-calmodulin interaction inhibitors – biochemical, AlphaScreen, primary screen; AlphaScreen His-mHTT/GST-CaM binding, luminescence; inhibition, % at 15 µM; actives 3.6% (n = 190,000); AID 1671202, 2021
Target sequence (P42858 whole entry, looked up, change not shown): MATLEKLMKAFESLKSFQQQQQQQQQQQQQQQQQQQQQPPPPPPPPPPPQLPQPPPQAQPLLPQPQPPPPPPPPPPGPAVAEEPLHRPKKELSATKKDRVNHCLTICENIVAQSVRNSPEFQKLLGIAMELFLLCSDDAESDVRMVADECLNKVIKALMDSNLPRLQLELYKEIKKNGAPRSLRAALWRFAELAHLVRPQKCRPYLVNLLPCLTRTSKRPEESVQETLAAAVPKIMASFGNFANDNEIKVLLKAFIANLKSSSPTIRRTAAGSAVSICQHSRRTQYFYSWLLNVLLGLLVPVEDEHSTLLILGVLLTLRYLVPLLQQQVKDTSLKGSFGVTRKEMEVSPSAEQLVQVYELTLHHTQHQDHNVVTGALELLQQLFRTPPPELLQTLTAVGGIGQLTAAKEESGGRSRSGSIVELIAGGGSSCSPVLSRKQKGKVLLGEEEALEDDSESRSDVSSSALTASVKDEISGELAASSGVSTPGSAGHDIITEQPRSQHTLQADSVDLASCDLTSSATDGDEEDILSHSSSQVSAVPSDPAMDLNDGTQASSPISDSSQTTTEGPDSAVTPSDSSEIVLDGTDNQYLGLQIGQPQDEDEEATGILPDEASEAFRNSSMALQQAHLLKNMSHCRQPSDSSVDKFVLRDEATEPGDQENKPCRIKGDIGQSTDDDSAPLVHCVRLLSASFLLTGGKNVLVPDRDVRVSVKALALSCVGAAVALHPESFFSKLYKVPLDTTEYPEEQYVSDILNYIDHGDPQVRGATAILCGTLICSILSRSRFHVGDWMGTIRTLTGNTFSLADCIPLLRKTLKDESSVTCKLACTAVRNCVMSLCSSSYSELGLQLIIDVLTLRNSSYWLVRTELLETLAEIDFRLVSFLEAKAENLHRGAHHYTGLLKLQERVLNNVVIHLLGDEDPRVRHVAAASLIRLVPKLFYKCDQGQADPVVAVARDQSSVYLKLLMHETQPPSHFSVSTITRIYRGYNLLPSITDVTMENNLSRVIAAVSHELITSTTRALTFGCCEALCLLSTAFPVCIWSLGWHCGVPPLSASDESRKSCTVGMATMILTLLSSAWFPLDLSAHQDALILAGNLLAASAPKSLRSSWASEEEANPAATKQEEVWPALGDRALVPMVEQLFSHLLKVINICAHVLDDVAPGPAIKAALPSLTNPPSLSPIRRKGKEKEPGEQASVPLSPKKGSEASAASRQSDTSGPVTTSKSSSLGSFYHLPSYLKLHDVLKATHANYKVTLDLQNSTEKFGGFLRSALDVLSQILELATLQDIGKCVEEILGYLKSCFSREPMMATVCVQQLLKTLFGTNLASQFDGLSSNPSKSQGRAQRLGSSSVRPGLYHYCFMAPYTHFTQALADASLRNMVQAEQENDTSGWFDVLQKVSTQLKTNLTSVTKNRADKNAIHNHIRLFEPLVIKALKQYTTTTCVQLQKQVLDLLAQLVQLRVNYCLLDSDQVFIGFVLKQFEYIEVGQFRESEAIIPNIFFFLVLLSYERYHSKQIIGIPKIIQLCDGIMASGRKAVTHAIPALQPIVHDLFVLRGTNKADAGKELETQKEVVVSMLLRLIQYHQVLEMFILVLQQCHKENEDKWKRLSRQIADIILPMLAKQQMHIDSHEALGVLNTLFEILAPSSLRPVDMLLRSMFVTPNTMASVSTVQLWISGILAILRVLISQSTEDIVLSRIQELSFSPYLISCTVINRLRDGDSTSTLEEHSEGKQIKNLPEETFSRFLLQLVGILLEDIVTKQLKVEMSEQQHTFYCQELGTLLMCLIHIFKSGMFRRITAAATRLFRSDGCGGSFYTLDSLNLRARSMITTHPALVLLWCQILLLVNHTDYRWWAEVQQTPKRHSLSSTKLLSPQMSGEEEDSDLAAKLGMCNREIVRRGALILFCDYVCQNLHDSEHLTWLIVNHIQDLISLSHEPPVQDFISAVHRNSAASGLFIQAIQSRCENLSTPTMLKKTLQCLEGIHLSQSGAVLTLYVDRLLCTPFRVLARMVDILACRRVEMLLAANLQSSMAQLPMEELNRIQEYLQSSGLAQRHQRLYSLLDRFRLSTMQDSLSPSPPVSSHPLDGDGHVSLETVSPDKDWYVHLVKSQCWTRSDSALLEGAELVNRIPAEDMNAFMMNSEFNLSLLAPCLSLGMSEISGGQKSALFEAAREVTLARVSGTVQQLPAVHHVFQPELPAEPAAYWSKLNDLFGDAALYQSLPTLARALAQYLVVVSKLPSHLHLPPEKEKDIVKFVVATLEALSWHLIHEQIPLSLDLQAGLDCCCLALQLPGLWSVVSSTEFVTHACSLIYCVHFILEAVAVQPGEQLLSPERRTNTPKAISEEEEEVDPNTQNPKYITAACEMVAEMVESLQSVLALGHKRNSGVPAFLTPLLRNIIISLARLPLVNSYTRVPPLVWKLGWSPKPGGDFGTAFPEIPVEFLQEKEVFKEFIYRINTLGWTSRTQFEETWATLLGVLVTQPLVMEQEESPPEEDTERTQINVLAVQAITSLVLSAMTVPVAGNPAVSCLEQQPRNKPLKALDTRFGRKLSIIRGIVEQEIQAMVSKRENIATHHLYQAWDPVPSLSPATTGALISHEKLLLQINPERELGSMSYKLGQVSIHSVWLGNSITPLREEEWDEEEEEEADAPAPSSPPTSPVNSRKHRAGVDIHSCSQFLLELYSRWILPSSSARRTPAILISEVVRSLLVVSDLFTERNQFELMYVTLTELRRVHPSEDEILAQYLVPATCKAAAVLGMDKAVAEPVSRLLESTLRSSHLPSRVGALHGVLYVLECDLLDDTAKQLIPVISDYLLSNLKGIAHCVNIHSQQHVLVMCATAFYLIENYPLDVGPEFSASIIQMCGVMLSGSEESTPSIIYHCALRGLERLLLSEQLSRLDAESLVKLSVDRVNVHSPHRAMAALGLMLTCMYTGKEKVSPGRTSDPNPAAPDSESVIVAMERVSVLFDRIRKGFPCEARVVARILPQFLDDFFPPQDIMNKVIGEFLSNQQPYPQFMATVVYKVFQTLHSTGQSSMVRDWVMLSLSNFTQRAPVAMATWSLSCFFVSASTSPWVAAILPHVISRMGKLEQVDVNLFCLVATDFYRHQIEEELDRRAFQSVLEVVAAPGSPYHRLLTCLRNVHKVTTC
Pf apPOL inh: Pf-apPOL inhibitors, biochemical, fluorescence. AID 1794808, 2022. Plasmodium falciparum apicoplast DNA polymerase (apPOL). actives 0.25% (n = 210,000). inhibition, % at 10 µM. Recombinant Pf-apPOL, molecular beacon fluorescence, 1.5 h
A number is an active result; 0 = inactive; - = no result shown. In the library only some 3.6% were active in any assay of this set; here they are far more common. Rule as the data show it: active = inhibition above about 50%; inactive = the rest.

SMILES | mHTT-CaM PPI inh | Pf apPOL inh
Cc1ccc(N2CCC(NC(=O)c3ccsc3)C2=O)cc1 (stereo not drawn) | 0 | 0
CCOc1cccc2c1OC(c1ccc(OC)c(OC)c1)N1N=C(c3ccc(C)o3)CC21 (stereo not drawn) | 63 | 0
Cc1ccc(Cl)cc1NC(=O)c1cc2n(n1)C(C(F)(F)F)CC(c1ccc3c(c1)OCO3)N2 (stereo not drawn) | 0 | 0
Cc1oc(C2CCN(C(=O)c3ccc(F)cc3)CC2)nc1C(=O)N1CCOCC1 | 0 | 0
Cc1ccc(C(=O)N2CCC(n3c(-c4ccco4)nc4cccnc43)C2)cc1 (stereo not drawn) | 0 | 0
CCN1c2ccccc2-n2cccc2C12CCN(C(=O)Nc1cc(C)ccc1C)CC2 | 0 | 0
O=C(CSc1cccs1)Nc1nccs1 | 0 | -
Cn1nc(COCc2ccccc2F)c2c1CCN(C(=O)c1ccccc1)C2 | 0 | 0
COc1cccc(-c2cc(C(=O)Nc3cc(Cl)ccc3Cl)no2)c1 | 0 | 0
COc1ccc(C)cc1NCc1ccncc1 | 0 | 0
COc1cccc(CC(=O)N2CCCC3(C2)NC(=O)N(Cc2ccc(C)cc2)C3=O)c1 (stereo not drawn) | 0 | 0
COc1ccccc1NC(=O)C1c2cc(OC)c(OC)cc2C(=O)N(C)C1c1ccccc1F (stereo not drawn) | 0 | 0
CNc1ccc(OC)c2c1C(=O)c1ccccc1C2=O | 82 | 0
O=c1/c(=C/c2cccc(Br)c2)sc2nc(-c3cccs3)nn12 | 0 | 0
COc1ccc(/C=C2\C(=O)Nc3ccc(Cl)cc32)cc1OC | 74.0 | 0
COc1ccc(-c2cc3nc4c(c(=O)n3[nH]2)CN(C(C)=O)CC4)cc1 | 0 | 0
CCOc1cccc2c1OC(c1cccc(OC)c1)N1N=C(c3ccco3)CC21 (stereo not drawn) | 0 | 0
CCCNC(=O)COc1ccccc1OC | 0 | 0
Cc1ccc(C(=O)N2CCCn3nc(-c4ccc(Cl)cc4)cc3C2)s1 | 71.2 | 0
CCOC(=O)c1ccc(NC(=O)CN2CCc3[nH]c4ccccc4c(=O)c3C2)cc1 | 0 | 0
COc1ccc(NC(=O)C2C(C=C(Cl)Cl)C2(C)C)cc1 (stereo not drawn) | 0 | 0
O=C(CSCCc1ccccn1)Nc1ccc(Br)cc1 | 0 | 0
O=[N+]([O-])c1ccc(/C=C/C=Nc2ccccc2O)cc1 | 83 | 0
CN1/C(=C\C(C[N+](=O)[O-])c2ccc3c(c2)OCO3)C(C)(C)c2ccccc21 (stereo not drawn) | 83 | 0
CC(c1nc2ccccc2n1C)C(O)(c1ccccc1)c1ccccc1 (stereo not drawn) | 0 | 0
SMILES | mHTT-CaM PPI inh | Pf apPOL inh
COc1cccc2sc(N(Cc3cccnc3)C(=O)CCSc3ccccc3)nc12 | 0 | 0
COC(=O)C(NC(=O)C12CC3CC(C1)CC(c1ccc(C)cc1)(C3)C2)C(C)C (stereo not drawn) | 0 | 0
CCSc1ccccc1C(=O)Oc1coc(CSc2nccn2C)cc1=O | 0 | 0
CCOc1ccc(-c2c(C#N)c(N)nc(SCC(=O)c3ccc(O)c(O)c3)c2C#N)cc1 | 69.0 | 0
CCN1CCC2(CC1)N=C(c1ccccc1)CC(c1cc(Cl)ccc1O)N2 (stereo not drawn) | 0 | 0
O=C(c1c[nH]c2ccccc12)N1CCC2(CC1)NC(=O)N(Cc1ccc(Cl)cc1)C2=O | 90 | 0
CN1C(c2ccccc2)CC(=O)CC1c1ccccc1 (stereo not drawn) | 0 | 0
COC(=O)c1ccc(NC(=O)Cc2csc(NC(=O)c3ncccn3)n2)cc1 | 98 | 0
N#Cc1nc(COc2ccccc2Cl)oc1N1CCN(Cc2ccccc2)CC1 | 52.0 | 0
CC(=O)N1CCc2[nH]c3ccc(C(=O)N(C)c4cccc(Cl)c4)cc3c2C1 | 50 | 0
COc1cccc(CC(=O)N2CCC(c3noc(-c4cccc(OC)c4)n3)CC2)c1 | 0 | 0
COc1cc(/C=C2/C(=O)N(c3ccccc3)N=C2C)cc([N+](=O)[O-])c1O | 57 | 0
COCCN(CCOC)Cc1c(O)ccc2c1OC(=Cc1ccccc1Br)C2=O | 0 | 0
CS(=O)(=O)N(Cc1ccccc1Cl)c1ccc(C(=O)N2CCc3ccccc3C2)cc1 | 97.8 | 0
CC(C)CC(NC1CCS(=O)(=O)C1)C(=O)O (stereo not drawn) | 0 | -
CCCNC(=O)c1nn(C)c2c1COc1ccccc1-2 | 0 | 0
O=S(=O)(NCCSCc1csc2ccc(Cl)cc12)c1ccc(Cl)cc1 | - | 0
Cc1ccc(N2C(=O)NC3CC2(C)Oc2ccc(Br)cc23)cc1C (stereo not drawn) | 0 | 0
O=C(O)c1cc2c3c(c1)C1C=CCC1C(c1ccc(F)cc1)N3CC1CC=CC21 (stereo not drawn) | 96 | 0
O=C1CCC[C@@H]2C[C@@]3(C[C@@H]4CCN1[C@H]24)Nc1cc(Cl)c(Cl)cc1NC3=NCc1ccccc1 | 98 | 0
COc1ccc(NC(=O)c2ccc(-c3ccc([N+](=O)[O-])cc3OC)o2)cc1Cl | 0 | 0
COc1ccccc1NC(Nc1ccccc1OC)=C(/C=C(\Cl)[N+](=O)[O-])[N+](=O)[O-] | 73 | 0
COC(=O)c1ccc(C=C2Oc3c(CN4CCN(C)CC4)c(O)cc(C)c3C2=O)cc1 | 0 | 0
CCC(=O)NCCc1csc(C2CCN(C(=O)Nc3cccc(C)c3)CC2)n1 | 0 | 0
Cc1cnn(C)c1C(=O)Nc1nc(C(C)(C)C)cs1 | 0 | 0
SMILES | mHTT-CaM PPI inh | Pf apPOL inh
O=C(NCc1ccccn1)c1cc2sccc2n1CC1CC1 | 0 | 0
Cc1ccc(N2NC(=O)/C(=C\c3cccc([N+](=O)[O-])c3)C2=O)cc1Cl | 77 | 0
O=C(O)CSCCOc1ccccc1 | - | 0
O=[N+]([O-])c1ncn(CNc2cc(Br)cc3cccnc23)n1 | 65.0 | 0
COc1ccccc1N1CCN(C(=O)c2ccccc2N(Cc2ccccc2)S(C)(=O)=O)CC1 | 0 | 0
COc1ccc(-c2nnc(NC(=O)CN3C(=O)c4ccccc4C3=O)o2)c(OC)c1 | 52 | 0
O=C(NCc1ccccc1)O[C@@H]1C[C@H]2C[C@@H]1[C@H]1CCCCN1C2 | 0 | 0
N=c1n(CCN2CCCCC2)c2ccccc2n1CC(O)c1ccccc1 (stereo not drawn) | 0 | 0
Cc1cccc(C2CC(C(=O)N3CCSCC3)CN(Cc3ccccc3)C2)c1 (stereo not drawn) | 77 | 0
Cc1ccc(C2CC(C(F)(F)F)n3nc(C(=O)N4CCCC4)cc3N2)cc1 (stereo not drawn) | 0 | 0
CC12CC(NC(=O)N1Cc1ccccc1)c1cc(Br)ccc1O2 (stereo not drawn) | 0 | 0
CC(C)NC(=O)c1csc(COc2ccc(Cl)cc2)n1 | 0 | 0
COc1ccc(C2/C=C\CN(C(=O)c3ccccc3)CC(=O)N2Cc2ccc(F)cc2)cc1 (stereo not drawn) | 0 | 0
COc1ccc(NC(=O)C2CCN(c3c(C#N)cnc4ccccc34)CC2)cc1 | 0 | 0
COc1ccc(-c2nc3cccnc3n2C2CCN(C(=O)c3ccc(Cl)s3)C2)cc1 (stereo not drawn) | 70 | 0
O=C(O)c1ccc(C2Nc3ccc(I)cc3C3C=CCC32)cc1 (stereo not drawn) | 97 | 0
COc1ccc(C)cc1N(CC(=O)Nc1cccc(Br)c1)S(C)(=O)=O | 0 | 0
Cc1cc(C)c2sc(N(CCN(C)C)C(=O)c3ccccc3[N+](=O)[O-])nc2c1 | 83.8 | 0

Source: PubChem BioAssay
